Measured values published in PubChem BioAssay AID1159580 (chemical genetic matrix, 2015).
Values joined by “and” are separate entries in the source; they are usually repeats but may differ in a detail not shown here. Identical values can stand only once. Among all 5,500 compounds or so, about 2,000 (36%) were called active. Not shown: some 18% with an inconclusive outcome. Cut-off read from the data, not from the text of the source: active = normalized growth mostly below about 0.91 (no sharp cut-off); inconclusive = no clear call, values can overlap the other calls; inactive = mostly above about 0.92. This is one part of the list.

Test: chemical genetic growth profiling, strain panel (AID 1159580);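 note: tested at 20 µM; growth read once vehicle control cultures reached saturation at 30 °C; 1 = growth at the plate median or of vehicle wells; lower values mean less growth of the strain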
Conditions: S. cerevisiae deletion strains, growth OD

Measured: normalized growth

CC1(C)C[C@@H]2C(=O)CC[C@H]3O[C@]3(C)CC[C@H]21
inactive: locus YAL013W, strain DEP1, active compounds read low 1.01 | locus YAL021C, strain ccr4, active compounds read low 0.98 | locus YAL026C, strain drs2, active compounds read low 1.04 | locus YAL030W, strain snc1, active compounds read low 1.01 | locus YBL061C, strain skt5, active compounds read low 1.03 | locus YBR009C, strain hhf1, active compounds read low 1.02 | locus YBR021W, strain FUR4, active compounds read low 1.01 | locus YBR023C, strain chs3, active compounds read low 1.02 | locus YBR171W, strain sec66, active compounds read low 1.02 | locus YBR229C, strain ROT2, active compounds read low 1 | locus YBR231C, strain swc5, active compounds read low 1 | locus YBR279W, strain paf1, active compounds read low 1 | locus YCL011C, strain gbp2, active compounds read low 1.02 | locus YCL016C, strain dcc1, active compounds read low 1.01 | locus YCL029C, strain bik1, active compounds read low 0.994 | locus YCL061C, strain MRC1, active compounds read low 1.01 | locus YCL069W, strain vba3, active compounds read low 1.01 | locus YCR088W, strain abp1, active compounds read low 1.01 | locus YDL005C, strain med2, active compounds read low 1.01 | locus YDL035C, strain GPR1, active compounds read low 1.01 | locus YDL040C, strain nat1, active compounds read low 1.02 | locus YDL074C, strain BRE1, active compounds read low 1.04 | locus YDL101C, strain DUN1, active compounds read low 1.02 | locus YDL134C, strain PPH21, active compounds read low 1.01 | locus YDL185W, strain tfp1, active compounds read low 0.995 | locus YDL192W, strain arf1, active compounds read low 0.996 | locus YDR001C, strain nth1, active compounds read low 1.02 | locus YDR069C, strain doa4, active compounds read low 1.03 | locus YDR101C, strain arx1, active compounds read low 0.986 | locus YDR137W, strain rgp1, active compounds read low 1.02 | locus YDR150W, strain NUM1, active compounds read low 1.01 | locus YDR159W, strain sac3, active compounds read low 1.05 | locus YDR162C, strain NBP2, active compounds read low 1.02 | locus YDR195W, strain ref2 1.01 | locus YDR297W, strain sur2, active compounds read low 1.01 | locus YDR318W, strain mcm21, active compounds read low 0.994 | locus YDR334W, strain swr1, active compounds read low 1.01 | locus YDR335W, strain msn5, active compounds read low 1.01 | locus YDR388W, active compounds read low 0.996 | locus YDR392W, strain spt3, active compounds read low 0.914 | locus YDR502C, strain sam2, active compounds read low 0.994 | locus YEL003W, strain gim4, active compounds read low 1.01 | locus YEL037C, strain rad23, active compounds read low 1.01 | locus YEL061C, strain CIN8 (second series), active compounds read low 1.02 | locus YEL061C, strain CIN8, active compounds read low 1 | locus YER015W, strain faa2, active compounds read low 1.01 | locus YER016W, strain bim1, active compounds read low 1.01 | locus YER110C, active compounds read low 0.989 | locus YER111C, strain swi4, active compounds read low 1.01 | locus YER155C, strain BEM2 (second series), active compounds read low 1.03 | locus YER155C, strain BEM2, active compounds read low 1 | locus YER167W, strain BCK2, active compounds read low 1.01 | locus YFR010W, strain ubp6, active compounds read low 1.04 | locus YGL078C, strain dbp3, active compounds read low 0.999 | locus YGL086W, strain mad1, active compounds read low 0.966 | locus YGL167C, strain pmr1, active compounds read low 1.02 | locus YGL173C, strain kem1, active compounds read low 1.03 | locus YGL227W, strain vid30, active compounds read low 1.01 | locus YGL240W, strain doc1, active compounds read low 1.02 | locus YGL248W, strain PDE1, active compounds read low 1 | locus YGL253W, strain hxk2, active compounds read low 1.03 | locus YGR078C, strain PAC10, active compounds read low 1.02 | locus YGR135W, strain pre9, active compounds read low 0.999 | locus YGR229C, strain SMI1, active compounds read low 1.01 | locus YGR252W, strain gcn5, active compounds read low 1.01 | locus YHR013C, strain ard1, active compounds read low 1.03 | locus YHR027C, strain rpn1, active compounds read low 1.02 | locus YHR030C, strain SLT2, active compounds read low 1.01 and 0.967 | locus YHR079C, strain IRE1 (second series), active compounds read low 0.996 | locus YHR079C, strain IRE1, active compounds read low 0.953 | locus YHR094C, strain hxt1, active compounds read low 0.998 | locus YHR129C, strain ARP1, active compounds read low 1.01 | locus YHR142W, strain chs7, active compounds read low 1.02 | locus YHR200W, strain rpn10, active compounds read low 0.997 | locus YIL066C, strain RNR3, active compounds read low 1 | locus YIL073C, strain SPO22, active compounds read low 0.968 | locus YIL125W, strain kgd1, active compounds read low 0.998 | locus YIR030C, strain dcg1, active compounds read low 0.986 | locus YJL092W, strain hpr5, active compounds read low 1.02 | locus YJL095W, strain BCK1 (second series), active compounds read low 1.04 | locus YJL095W, strain BCK1, active compounds read low 1.01 and 0.961 | locus YJL115W, strain asf1, active compounds read low 1.01 | locus YJL129C, strain trk1, active compounds read low 1.02 | locus YJL134W, strain LCB3, active compounds read low 1.01 | locus YJL154C, strain vps35, active compounds read low 1.01 | locus YJL164C, strain tpk1, active compounds read low 0.995 | locus YJL166W, strain qcr8, active compounds read low 1.04 | locus YJL168C, strain set2, active compounds read low 0.994 | locus YJL187C, strain SWE1 (second series), active compounds read low 1.02 | locus YJL187C, strain SWE1, active compounds read low 1 | locus YJR043C, strain POL32, active compounds read low 1 | locus YJR066W, strain TOR1, active compounds read low 0.998
